Results as given in PubChem BioAssay AID1159580 (chemical genetic matrix, 2015).
Out of some 5,500 compounds screened, about 2,000 (36%) were called active. Not shown: some 18% with an inconclusive outcome. Rule as the data show it: active = normalized growth mostly below about 0.91 (no sharp cut-off); inconclusive = no clear call, values can overlap the other calls; inactive = mostly above about 0.92. Some of the results follow.

Assay: chemical genetic growth profiling, strain panel (AID 1159580);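 also: tested at 20 µM; growth read once vehicle control cultures reached saturation at 30 °C; 1 = growth at the plate median or of vehicle wells; lower values mean less growth of the strain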
Conditions: S. cerevisiae deletion strains, growth OD

Measured: normalized growth

N=c1c[n+](N2CCOCC2)[n-]o1
inactive: locus YAL040C, strain CLN3, hits give low values 1 | locus YCL061C, strain MRC1 (second series), hits give low values 1.02 | locus YDR363W, strain ESC2, hits give low values 1.01 | locus YER002W, strain NOP16, hits give low values 1 | locus YJR075W, strain HOC1, hits give low values 1.01 | locus YMR307W, strain GAS1, hits give low values 1.01 | locus YNL175C, strain NOP13, hits give low values 1.01 | locus YNL197C, strain WHI3, hits give low values 0.999 | locus YNL224C, strain SQS1, hits give low values 1.02 | locus YOR083W, strain WHI5 (second series), hits give low values 1.01 | locus YPL055C, strain LGE1, hits give low values 1.02
